From PubChem BioAssay AID651789 (National Center for Advancing Translational Sciences (NCATS), 2012)
Results filed as inconclusive are left out. Entries that show only a call come without a potency. Calls of active or inactive are those of the source. The call rests on the fitted dose curve; in most records, active means well fitted inhibition curve with a large enough effect; inconclusive means small, poorly fitted or top-dose-only effect; inactive means no such curve, though single readings can be large or run the other way.
Potency means the concentration at half of the fitted maximal effect.

Test: Acumen qHTS Assay for Inhibitors of the mTORC1 Signaling Pathway in WT MEF Cells: Hit Validation; further: nearly all actives have a fitted effect of over 60% in size
Conditions: Acumen imaging; series mostly up to 37.3 µM
Source text: The mammalian target of rapamycin (mTOR) is an intracellular serine/threonine kinase Aberrant regulation of mTOR signaling plays a causative role in a number of human diseases, including cancer, benign tumors such as lymphangioleiomyomatosis (LAM) and Tuberous Sclerosis Complex (TSC), and metabolic diseases such as diabetes and obesity. This project aims to identify inhibitors of ribosomal protein S6 (rpS6) phosphorylation. The phosphorylation of rpS6 is a key event downstream of mTOR activation. The assay uses a phospho-specific antibody of phospho-rpS6 to detect inhibitors of mTOR activation. Mutations in the Tsc1 and Tsc2 genes are the underlying genetic lesions responsible for TSC, causing constitutive activation of the mTORC1 pathway and leading to profound effects on cell metabolism. Aberrant metabolism in cancer has recently received significant attention as a target to develop therapeutic agents in the treatment of cancer.1 As Tsc2-/- cells have lost the ability to respond to energy and growth factor deprivation, these cells are unable to properly down regulate cellular biosynthetic processes in response to metabolic stress, and are thus extremely sensitive to glucose deprivation-induced death.2 A central goal of this project is to explore the unique cell survival and metabolic properties of cells with Tsc1 or Tsc2 by screening for compounds that selectively target the Tsc2-/- MEFs by screening both Tsc2-/- and WT MEF cell lines. We hope to better understand these aspects of TSC physiology in order to exploit them for therapeutic benefit.
NIH Molecular Libraries Probe Production Centers Network [MLPCN]
NIH Chemical Genomics Center [NCGC]
Assay Submitter (PI): Blenis, John; Harvard University
For quantitative high throughput analysis of mTORC1 signaling, we developed a cell-based assay for immuno-fluorescence based detection of rpS6 phosphorylation on the Acumen Explorer that will be used a platform for the primary small molecule screen. Mouse embryonic fibroblasts (MEFs) are cultured in 1536-well plates using DMEM + 10% FBS. Twenty-four hrs after plating, test compounds (solubilized in DMSO) are delivered and incubated with the cells for 24 hrs at 37 degree Celsius. Following the incubation, media with compound is aspirated and the cells are fixed in 4% paraformaldehyde (PFA) containing PBS + 0.2% TX-100. Next, PFA is aspirated, cells are washed two times with PBS plus 0.2% TX-100 and the cells are blocked for 1 hr at room temperature (blocking buffer: LiCOR Blocking Buffer plus 0.2% TX-100). This is followed by aspiration and staining with Alexa-488 conjugated-phospho-rpS6 Ser235/236 antibody for 2 hours at room temperature (Cell Signaling Technology # 4803, 1:50 dilution in blocking buffer). Cells are washed two times with PBS plus 0.2% TX-100, and stained with 10 uM propidium iodide (PI) for 20-25 minutes for cell number measurement (1:500 dilution of Hoescht staining is also added for IN Cell imaging). The plates are scanned on the Acumen Explorer laser scanning instrument (TTP Labtech) using the 488nm laser for simultaneous excitation of the Alexa-488 and PI. […] Fluorescence emission from the PI stain is selected using a 575-640 nm band pass filter. The normalized phospho-S6 staining is calculated as the ratio of the integrated Alexa 488 intensity divided by the integrated PI intensity for the single concentration rapamycin control (7.5 nM) and DMSO columns. […] Inhibition of the pathway is defined based on the normalized phospho-S6 intensity in rapamycin treated cells. Active cells are defined as those with a normalized phospho-S6 staining above this threshold, and each treatment is reported as the % positive cells in the well, where thresholds are defined by selecting wells with the highest and lowest signal and differentiating between the % non-active and % active populations. In addition to the pathway specific phospho-S6 endpoint, the number of PI stained cells from the Acumen is recorded as a measure of cell viability. […]
In the case of `CCOc1ccc(CN(CCc2ccc3c(c2)OCO3)Cc2ccc(C)cc2)cc1`, the Potency is reported as “inactive”.
With `Cc1cccc(CN2CCc3nc(N4CCN(c5ccccn5)CC4)ncc3C2)c1` the Potency was “inactive”.
For `CCOc1ccc(N(C(C)C(=O)Nc2cc(Cl)ccc2OC)S(C)(=O)=O)cc1` (stereo not drawn), the Potency was 3.69 µM (active).
In the case of `CCN(CC)CCSc1nc2ccccc2c(=O)n1-c1ccc(Cl)cc1`, the Potency is reported as “inactive”.
For `CN[C@@H]1C[C@@]2(C)O[C@@H]([C@@H]1OC)n1c3ccccc3c3c4c(c5c6ccccc6n2c5c31)C(=O)NC4`, the Potency was 0.0325 µM (active).
With `Cc1ccc(-n2c(/C=C/c3ccc(Br)s3)nc3ccccc3c2=O)cc1C` the Potency was “inactive”.
With `Cc1ccccc1-n1c(/C=C/c2ccccc2F)nc2ccccc2c1=O` the Potency was “inactive”.
For `CCN(CC)C(=O)c1ccc(NC(=O)CCn2nc(-c3ccc(C)cc3)c3ccccc3c2=O)cc1`, the Potency was “inactive”.
In the case of `Cc1ccccc1-n1c(/C=C/c2c(C)[nH]c3ccccc23)nc2ccccc2c1=O`, the Potency is reported as 1.85 µM (active).
In the case of `CCCOC(=O)c1c(C)oc2c1cc(NS(=O)(=O)c1ccc(OCC)cc1)c1ccccc12`, the Potency is reported as 0.656 µM (active).
In the case of `CCOc1ccc(NC(=O)CSc2oc(-c3ccccc3)nc2S(=O)(=O)c2ccc(Cl)cc2)cc1`, the Potency is reported as 3.69 µM (active).
For `O=C(Nc1ccon1)c1cccn(Cc2cccc(Cl)c2)c1=O`, the Potency was “inactive”.
For `Cc1ccccc1-c1nc(CN2C(=O)CN=C(c3ccccc3)c3ccccc32)c(C)o1`, the Potency was “inactive”.
